# D1 agonist – Allosteric Agonists of the Human D1 Dopamine Receptor: qHTS; D(1A) dopamine receptor (Homo sapiens), P21728; HEK293 T-REx D1 cells, calcium flux, agonist mode; activation, % at 2 µM; 360,000 tested, 1% active; AID 504660, 2011; in the data active means activation above about 30%
# Target sequence (P21728 whole entry, looked up): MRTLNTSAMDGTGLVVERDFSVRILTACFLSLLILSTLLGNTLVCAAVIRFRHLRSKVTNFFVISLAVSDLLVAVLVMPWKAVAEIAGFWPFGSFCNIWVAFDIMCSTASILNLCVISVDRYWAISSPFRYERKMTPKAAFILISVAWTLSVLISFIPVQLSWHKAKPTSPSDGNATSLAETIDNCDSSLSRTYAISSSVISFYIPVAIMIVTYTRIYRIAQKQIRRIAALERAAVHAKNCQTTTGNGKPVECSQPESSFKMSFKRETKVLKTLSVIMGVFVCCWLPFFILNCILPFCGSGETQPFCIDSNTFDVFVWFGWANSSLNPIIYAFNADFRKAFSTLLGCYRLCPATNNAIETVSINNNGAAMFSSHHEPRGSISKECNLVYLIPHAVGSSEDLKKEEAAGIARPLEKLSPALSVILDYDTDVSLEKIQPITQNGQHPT
#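 Agonism was scored from calcium flux recorded over 180 s (1 read/s) after pintool compound addition, following a 10-cycle baseline. Cells were inducible force-coupled HEK293 TREx D1, plated overnight at 30 C and loaded with no-wash calcium dye.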
# DRD3 antagonist – qHTS of D3 Dopamine Receptor Antagonist: qHTS. D(3) dopamine receptor (Homo sapiens), P35462. D3R cells, DiscoveRx beta-arrestin luminescence, antagonist mode; stronger effect = lower value. max response, negative = inhibition, %. 360,000 tested, 2.5% active; in the data active means max response below about -50%; inconclusive means no clear call, values can overlap the other calls
#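 Cells expressing the human receptor were seeded at 1500 cells/well, incubated overnight at 37 degrees C in 5% CO2, then exposed to library compounds with dopamine controls for 90 minutes at 37 degrees C before luminescent detection.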
# D1 PAM – Potentiators of Human D1 Dopamine Receptor: qHTS | D(1A) dopamine receptor (Homo sapiens), P21728 | AID 504651, 2011 | potentiation, % at 10 µM | HEK293 TREx D1 cells, calcium flux, dopamine EC20 potentiation | 360,000 tested, 0.036% active; in the data active means potentiation above about 30%
# D1 antagonist – Antagonist of Human D 1 Dopamine Receptor: qHTS | D(1A) dopamine receptor (Homo sapiens), P21728 | HEK293 TREx D1 cells, calcium flux, dopamine EC80; stronger effect = lower value | activity change, negative = inhibition, % at 10 µM | 360,000 tested, 3.2% active | AID 504652, 2011; in the data active means activity change below about -30%
#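 Antagonism measured as reduced calcium response to an EC80 dopamine addition following 180 s compound pre-read; cells were inducible HEK293 Trex D1 plated overnight at 30 C, read kinetically at 1 cycle/sec.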
# D3 ag – qHTS of D3 Dopamine Receptor Agonist: qHTS; max activation, %; D(3) dopamine receptor (Homo sapiens), P35462; AID 652048, 2013; 410,000 tested, 0.58% active; D3R DiscoveRx beta-arrestin cells, luminescence, 90 min; in the data active means max activation above about 30%
#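 Cells at 1500/well, incubated overnight, then treated with pinned compounds (dopamine as control) for 90 min at 37 degrees C. DiscoveRx reagent added for 30 - 60 minutes at room temperature; luminescence read.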
# Hits are given with their value; – = inactive; ? = inconclusive; · = no result given. Shown are actives, neighbours in structure and some others; about 6% of the full set was active somewhere.
SMILES,D1 agonist,DRD3 antagonist,D1 PAM,D1 antagonist,D3 ag
O=S(=O)(c1ccc2c(c1)OCCO2)N1CCN(c2ncnc3sccc23)CC1,–,–,–,-31.7,–
CCOc1ccccc1N1CCN(Cc2cccc(OC)c2OC)CC1,–,-89,–,–,–
COc1ccccc1C(=O)NC1CC2CCCC(C1)N2Cc1ccccc1 (configuration not stated),·,-112,·,·,–
CC(=O)c1cccc(NC(=O)COC(=O)c2ccc3c(c2)OCO3)c1,–,–,·,-31,–
CC1Nc2ncnc(N3CCN(c4ccccn4)CC3)c2N(Cc2ccccc2)C1=O (configuration not stated),–,-106,–,–,–
O=C(Nc1ccc2c(c1)OCO2)Nc1cnccn1,–,–,–,–,–
CCOc1ccccc1NC(=O)Cn1c(=O)n(-c2ccc(C)c(C)c2)c(=O)c2c(C)c(C(=O)N(C)C)sc21,–,·,–,–,–
Cc1cccc(CS(=O)(=O)Cc2ccc(C(=O)NC(C)c3ccccc3)o2)c1 (configuration not stated),–,–,–,–,–
CC1(C)CC(NC(=O)C(c2ccccc2)c2ccccc2)CC(C)(C)N1,–,–,–,-31.9,–
Cn1c(=O)n(C)c2cc([N+](=O)[O-])c(N3CCN(C(=O)c4cccc(F)c4)CC3)cc21,–,?,–,–,–
COc1ccc(-c2nc3scc(CCNS(=O)(=O)c4c(C)noc4C)n3n2)cc1OC,–,·,–,·,–
CCN(CC)C(=O)c1[nH]cnc1C(=O)NCC(=O)OCc1ccccc1,–,–,–,–,39
Cc1nc2c(cnn2-c2ccccc2)c(=O)[nH]1,–,–,–,-38,–
CCS(=O)(=O)NCCc1csc(-c2ccccc2)n1,–,–,–,–,–
Cc1ccc(C)c(C(=O)C(C)Sc2nc3nn(-c4ccccc4)c(=O)c-3c3n2CCCCC3)c1 (configuration not stated),–,–,–,-36,–
CCCCN(C)CCNC(=O)c1cc2c(-c3cccc(OC)c3)nn(C)c2s1,–,-78,–,–,–
O=C(O)[C@@H]1Cc2c([nH]c3ccccc23)C2CCC(=O)N21 (some centres not stated),–,–,–,–,–
Cc1ccc(C(c2nnnn2Cc2cccs2)N2CCN(C(=O)c3ccco3)CC2)cc1 (configuration not stated),–,-52,–,–,–
O=C(O)c1ccccc1-c1ccccc1C(=O)Nc1nc2ccccc2s1,–,–,–,–,–
COc1cccc(N2CCN(c3ncnc4c3c(-c3ccccc3)cn4-c3ccc(F)cc3)CC2)c1,–,·,–,–,–
Cc1ccc(S(=O)(=O)c2cn(CC(=O)Nc3cccc(C)c3)c3cc4c(cc3c2=O)OCO4)cc1,–,·,–,–,–
COc1ccccc1CNc1ncc(-c2ccccc2)n1C,–,–,–,-49,–
CCOc1ccc(C(=O)Nc2ccccc2OCc2cc(=O)n3ccccc3n2)cc1,–,·,–,–,–
O=C(Oc1c(Cl)cc(Cl)c2cccnc12)c1cccc([N+](=O)[O-])c1,–,-94,–,–,–
O=C(c1ccco1)N1CCN(Cc2ccc(Br)cc2)CC1,–,–,–,–,33
SMILES,D1 agonist,DRD3 antagonist,D1 PAM,D1 antagonist,D3 ag
CCC(CC)C(=O)Nc1nnc(SCc2cc(=O)n3cccc(C)c3n2)s1,–,·,–,–,62.4
C=CCn1c(C)cc(C(=O)CSc2nc3ccccc3[nH]2)c1C,–,–,–,–,–
CC(C)c1ncc([N+](=O)[O-])n1C,·,·,·,·,–
CC(C)c1ccc(S(=O)(=O)N2CCN(CC(=O)Nc3ccc4c(c3)OCO4)CC2)cc1,–,–,–,-30,–
CCN(C(=O)Cn1c(C(=O)OC)cc2sccc21)c1cccc(C)c1,–,·,–,–,–
O=C1CCCc2ccccc2N1Cc1ccc(Cl)cc1,–,–,–,–,–
CC(=O)COc1ccc2cc(-c3ccccc3)c(=O)oc2c1,–,–,–,–,–
CN(CCc1ccccc1)C1CCCN(S(=O)(=O)c2cccc(F)c2)C1 (configuration not stated),–,-63,–,–,–
COc1ccc(C(c2nnnn2C2CCCCC2)N2CCN(C/C=C/c3ccccc3)CC2)cc1 (configuration not stated),·,-83.8,·,·,–
CCOc1ccc(NC(=O)Cn2c(=O)n(CCCC(=O)NCCc3ccc(Cl)cc3)c(=O)c3ccccc32)cc1,–,·,–,–,–
O=C(NC1CCCCCC1)c1cc2n(n1)C(C(F)(F)F)CC(c1ccco1)N2 (configuration not stated),–,–,–,–,–
Cc1cc2oc(=O)cc(CN3CCN(Cc4ccccc4)CC3)c2cc1Cl,–,?,–,–,–
Cc1ccc(C2(C)NC(=O)N(CC(=O)Nc3ccccc3N3CCCC3)C2=O)cc1 (configuration not stated),47,–,–,–,–
Cc1ccc(NC(=O)Cc2ccc(-n3c(C)nc4cccnc43)cc2)cc1C,–,·,–,–,–
Cc1ccc(C(=O)NC2(C(F)(F)F)C(=O)Nc3c2c(=O)[nH]c(=O)n3CCc2ccccc2)cc1 (configuration not stated),–,·,–,-40,–
Cc1ccc(NC(=O)C2CCCN(S(=O)(=O)c3cccc4nsnc34)C2)cc1C (configuration not stated),–,·,–,–,–
O=C(CN1CCN(Cc2ccc(Cl)cc2)CC1)N1CCc2ccccc21,–,?,–,–,–
COc1cccc(OCC(O)CN2CCc3ccccc3C2)c1 (configuration not stated),–,-91,–,–,–
CC(C)Sc1nc2c(c(=O)n1C)SC(C)C2 (configuration not stated),–,–,–,-32,–
CC1Cn2c(C(=O)NCc3cccc(Br)c3)cc3cccc(c32)S1 (configuration not stated),–,·,–,–,–
Cc1ccc(C(=O)Nc2ccc(C(=O)N/N=C/c3ccccn3)cc2)cc1,–,–,–,-38,–
CC1CCc2c(sc3ncnc(NCc4cccnc4)c23)C1 (configuration not stated),–,–,–,–,–
CCC(CC)C(=O)Nc1cc(-c2cn3cccnc3n2)ccc1OC,–,·,–,–,–
COc1cc2c(cc1OC)CN(CCC(C)c1ccc(Cl)cc1)CC2 (configuration not stated),·,-91.1,·,·,–
COc1ccc(CC(=O)Oc2ccc(C)cc2Br)cc1OC,–,–,–,-32,–
OC1CC2CCC(C1)N2CCCN1c2ccccc2Sc2ccc(Cl)cc21 (configuration not stated),·,-102,·,·,–
Nc1nc2c(ncn2[C@H]2C[C@H](O)[C@@H](CO)O2)c(=O)[nH]1,–,–,–,-30,–
CN1CCN(c2cc(N3CCc4ccccc4C3)c(F)cc2[N+](=O)[O-])CC1,–,-61,–,-54,–
O=C(CSc1nnc2n(C3CCCC3)c(=O)c3ccccc3n12)N1CCCCCC1,–,–,–,–,34
O=c1[nH]nc(N=Nc2c(O)[nH]c3ccc(F)cc23)c(=O)[nH]1,·,–,·,·,–

# Assay outcomes deposited in PubChem by National Center for Advancing Translational Sciences (NCATS).
